# Test results as given in article PMC7862700, “An all-to-all approach to the identification of sequence-specific readers for epigenetic DNA modifications on cytosine”.
# Columns and labels:
# Assay in all cases: DAPPL (digital affinity profiling via proximity ligation, sequencing); 10 mM Tris-HCl pH 7.5, 50 mM NaCl, 1 mM DTT, 4% glycerol, room temperature, 30 min; GST-TFs on glutathione beads, 16-mer random dsDNA library, 0.1% formaldehyde crosslink after washing; high values mean tight binding
# [1] = target: T1, FEV (Homo sapiens, UniProt Q99581 1-238); settings: protein: recombinant; tags: N-terminal GST; dsDNA, one strand shown
# T1 sequence: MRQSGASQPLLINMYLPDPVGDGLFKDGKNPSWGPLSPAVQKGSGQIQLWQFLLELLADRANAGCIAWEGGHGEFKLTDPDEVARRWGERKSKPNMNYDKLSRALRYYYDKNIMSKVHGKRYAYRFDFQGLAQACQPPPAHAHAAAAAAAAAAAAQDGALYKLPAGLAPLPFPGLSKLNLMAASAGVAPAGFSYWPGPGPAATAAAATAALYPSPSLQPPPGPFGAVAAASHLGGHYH
# Method in brief: (§1)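 After expression in yeast as GST fusions, human transcription factors were bound to glutathione beads, DNA-barcoded and mixed with a tag-only sample. The pools were incubated with 200 nmole of a 16-mer random double-stranded DNA library in Tris/NaCl/DTT/glycerol buffer (30 min, room temperature), washed and crosslinked with 0.1% formaldehyde. Proximity ligation with BsaI/T4 ligase ran for 1 h at 37 °C, before PCR amplification and sequencing on an Illumina NextSeq500. Binding signal is a hexamer's read frequency for a factor divided by its frequency for the tag-only sample.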
# [2] = target: ETV5 (Homo sapiens, UniProt P41161 1-510); settings: protein: recombinant; tags: N-terminal GST; dsDNA, one strand shown
# Method in brief: as §1
# [3] = target: HSF1 (Homo sapiens, UniProt Q00613 1-529); settings: protein: recombinant; tags: N-terminal GST; chain copies: 3; dsDNA, one strand shown
# Method in brief: as §1
# [4] = target: T2, SPIC (Homo sapiens, UniProt Q8N5J4 1-248); settings: protein: recombinant; tags: N-terminal GST; dsDNA, one strand shown
# T2 sequence: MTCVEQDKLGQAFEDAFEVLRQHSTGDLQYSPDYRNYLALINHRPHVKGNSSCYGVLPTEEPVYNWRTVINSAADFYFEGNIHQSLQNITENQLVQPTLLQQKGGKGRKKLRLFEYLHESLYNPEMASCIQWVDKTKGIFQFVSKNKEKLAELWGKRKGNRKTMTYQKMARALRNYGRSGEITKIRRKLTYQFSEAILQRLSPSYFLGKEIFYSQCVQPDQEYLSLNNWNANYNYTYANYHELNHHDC
# Method in brief: as §1
# [5] = target: ELF4 (Homo sapiens, UniProt Q99607 1-663); settings: protein: recombinant; tags: N-terminal GST; dsDNA, one strand shown
# Method in brief: as §1
# [6] = target: T3, ELK4 (Homo sapiens, UniProt P28324-2 1-405); settings: protein: recombinant; tags: N-terminal GST; dsDNA, one strand shown
# T3 sequence: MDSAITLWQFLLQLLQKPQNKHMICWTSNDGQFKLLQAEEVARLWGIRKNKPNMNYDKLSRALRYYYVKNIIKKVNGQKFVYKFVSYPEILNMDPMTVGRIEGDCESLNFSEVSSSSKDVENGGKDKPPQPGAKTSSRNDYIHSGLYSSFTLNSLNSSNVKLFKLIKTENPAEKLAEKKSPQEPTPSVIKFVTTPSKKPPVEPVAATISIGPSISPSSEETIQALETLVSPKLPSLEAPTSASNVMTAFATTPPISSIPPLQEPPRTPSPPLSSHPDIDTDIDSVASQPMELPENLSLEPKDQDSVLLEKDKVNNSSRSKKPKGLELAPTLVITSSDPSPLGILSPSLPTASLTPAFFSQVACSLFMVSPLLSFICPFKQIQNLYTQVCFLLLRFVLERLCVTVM
# Method in brief: as §1
# [7] = target: T4, ETV2 (Homo sapiens, UniProt O00321 1-342); settings: protein: recombinant; tags: N-terminal GST; dsDNA, one strand shown
# T4 sequence: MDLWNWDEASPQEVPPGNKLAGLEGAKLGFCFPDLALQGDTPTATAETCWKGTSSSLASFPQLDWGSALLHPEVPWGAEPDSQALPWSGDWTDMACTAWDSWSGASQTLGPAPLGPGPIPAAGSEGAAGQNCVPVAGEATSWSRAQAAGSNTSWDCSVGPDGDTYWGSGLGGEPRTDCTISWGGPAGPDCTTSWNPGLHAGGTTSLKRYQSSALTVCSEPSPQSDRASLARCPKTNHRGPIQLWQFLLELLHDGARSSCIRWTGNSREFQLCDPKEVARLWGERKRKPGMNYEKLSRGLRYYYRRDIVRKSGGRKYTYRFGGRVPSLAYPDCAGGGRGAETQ
# Method in brief: as §1
# [8] = target: T5, ELF3 (Homo sapiens, UniProt P78545 1-371); settings: protein: recombinant; tags: N-terminal GST; dsDNA, one strand shown
# T5 sequence: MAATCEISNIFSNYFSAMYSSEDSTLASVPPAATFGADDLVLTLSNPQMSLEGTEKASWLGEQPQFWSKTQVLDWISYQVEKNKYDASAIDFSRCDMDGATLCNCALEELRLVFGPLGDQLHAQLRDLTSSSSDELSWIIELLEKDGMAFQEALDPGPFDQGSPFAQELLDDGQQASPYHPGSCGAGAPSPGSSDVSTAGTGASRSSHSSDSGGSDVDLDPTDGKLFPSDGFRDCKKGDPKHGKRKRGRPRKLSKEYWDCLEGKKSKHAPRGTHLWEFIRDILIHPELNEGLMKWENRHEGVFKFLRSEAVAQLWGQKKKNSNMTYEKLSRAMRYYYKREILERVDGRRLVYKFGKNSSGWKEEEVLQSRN
# Method in brief: as §1
# [9] = target: CRX (Homo sapiens, UniProt O43186 1-299); settings: protein: recombinant; tags: N-terminal GST; dsDNA, one strand shown
# Method in brief: as §1
# [10] = target: ETV1 (Homo sapiens, UniProt P50549 1-477); settings: protein: recombinant; tags: N-terminal GST; dsDNA, one strand shown
# Method in brief: as §1
# [11] = target: T6, ERF (Homo sapiens, UniProt P50548 1-548); settings: protein: recombinant; tags: N-terminal GST; dsDNA, one strand shown
# T6 sequence: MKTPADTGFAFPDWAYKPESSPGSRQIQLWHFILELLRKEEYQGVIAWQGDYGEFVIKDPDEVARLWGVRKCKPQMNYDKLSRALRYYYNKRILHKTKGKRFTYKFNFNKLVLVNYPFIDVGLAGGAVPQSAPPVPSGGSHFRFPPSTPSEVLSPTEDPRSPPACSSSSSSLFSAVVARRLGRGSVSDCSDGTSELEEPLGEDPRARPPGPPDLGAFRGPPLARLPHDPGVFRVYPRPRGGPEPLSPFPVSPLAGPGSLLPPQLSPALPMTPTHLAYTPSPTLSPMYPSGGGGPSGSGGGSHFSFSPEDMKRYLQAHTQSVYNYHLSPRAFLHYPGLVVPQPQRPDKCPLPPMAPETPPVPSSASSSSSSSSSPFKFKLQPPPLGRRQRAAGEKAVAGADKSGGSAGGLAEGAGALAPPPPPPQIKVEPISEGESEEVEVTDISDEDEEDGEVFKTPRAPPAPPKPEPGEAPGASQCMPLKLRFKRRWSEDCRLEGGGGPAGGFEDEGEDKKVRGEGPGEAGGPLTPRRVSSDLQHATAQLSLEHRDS
# Method in brief: as §1
# [12] = target: T7, ETV3L (Homo sapiens, UniProt Q6ZN32 1-361); settings: protein: recombinant; tags: N-terminal GST; dsDNA, one strand shown
# T7 sequence: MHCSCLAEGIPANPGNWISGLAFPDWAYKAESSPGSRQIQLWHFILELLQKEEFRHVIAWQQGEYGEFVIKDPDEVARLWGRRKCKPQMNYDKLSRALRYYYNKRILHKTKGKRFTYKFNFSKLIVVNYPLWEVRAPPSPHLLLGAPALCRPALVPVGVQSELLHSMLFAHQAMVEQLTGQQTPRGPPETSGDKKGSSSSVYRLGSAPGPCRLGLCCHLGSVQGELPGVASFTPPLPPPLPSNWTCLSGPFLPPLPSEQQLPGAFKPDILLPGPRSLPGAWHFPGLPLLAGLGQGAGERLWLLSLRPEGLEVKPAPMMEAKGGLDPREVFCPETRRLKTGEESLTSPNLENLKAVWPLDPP
# Method in brief: as §1
# [13] = target: T8, ETS2 (Homo sapiens, UniProt P15036 1-469); settings: protein: recombinant; tags: N-terminal GST; dsDNA, one strand shown
# T8 sequence: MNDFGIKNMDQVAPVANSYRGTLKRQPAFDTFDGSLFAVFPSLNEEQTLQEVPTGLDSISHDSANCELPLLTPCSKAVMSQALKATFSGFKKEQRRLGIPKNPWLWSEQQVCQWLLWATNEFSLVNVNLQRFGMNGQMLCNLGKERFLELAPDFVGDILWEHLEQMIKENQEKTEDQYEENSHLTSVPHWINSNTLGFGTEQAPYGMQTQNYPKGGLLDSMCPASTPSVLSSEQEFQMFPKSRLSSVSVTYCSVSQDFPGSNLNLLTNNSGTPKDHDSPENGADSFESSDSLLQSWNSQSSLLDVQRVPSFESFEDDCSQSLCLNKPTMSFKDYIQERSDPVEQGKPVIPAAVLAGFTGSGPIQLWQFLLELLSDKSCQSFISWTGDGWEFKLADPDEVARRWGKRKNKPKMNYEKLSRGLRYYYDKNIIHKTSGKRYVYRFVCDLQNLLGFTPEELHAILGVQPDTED
# Method in brief: as §1
# [14] = target: T9, SPDEF (Homo sapiens, UniProt O95238 1-335); settings: protein: recombinant; tags: N-terminal GST; dsDNA, one strand shown
# T9 sequence: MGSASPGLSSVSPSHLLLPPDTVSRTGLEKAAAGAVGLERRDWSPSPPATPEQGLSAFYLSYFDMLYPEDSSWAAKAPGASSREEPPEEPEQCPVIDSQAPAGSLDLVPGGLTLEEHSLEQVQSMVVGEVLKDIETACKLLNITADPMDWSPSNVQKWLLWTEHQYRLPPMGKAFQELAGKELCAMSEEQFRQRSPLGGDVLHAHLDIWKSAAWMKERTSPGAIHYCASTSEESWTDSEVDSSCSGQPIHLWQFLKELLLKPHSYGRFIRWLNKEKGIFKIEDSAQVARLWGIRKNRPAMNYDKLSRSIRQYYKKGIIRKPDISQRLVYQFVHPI
# Method in brief: as §1
# [15] = target: T10, ETV7 (Homo sapiens, UniProt Q9Y603 1-341); settings: protein: recombinant; tags: N-terminal GST; dsDNA, one strand shown
# T10 sequence: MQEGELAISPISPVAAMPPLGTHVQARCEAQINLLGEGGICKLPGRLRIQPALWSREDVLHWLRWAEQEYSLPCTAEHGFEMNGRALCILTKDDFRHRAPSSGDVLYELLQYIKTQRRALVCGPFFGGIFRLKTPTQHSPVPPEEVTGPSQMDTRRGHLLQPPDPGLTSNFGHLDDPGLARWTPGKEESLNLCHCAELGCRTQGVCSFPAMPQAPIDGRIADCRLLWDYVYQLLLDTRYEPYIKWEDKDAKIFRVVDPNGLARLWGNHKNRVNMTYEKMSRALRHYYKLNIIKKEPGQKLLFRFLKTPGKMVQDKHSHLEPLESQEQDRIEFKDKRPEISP
# Method in brief: as §1
# [16] = target: T11, ELF5 (Homo sapiens, UniProt Q9UKW6-2 1-255); settings: protein: recombinant; tags: N-terminal GST; dsDNA, one strand shown
# T11 sequence: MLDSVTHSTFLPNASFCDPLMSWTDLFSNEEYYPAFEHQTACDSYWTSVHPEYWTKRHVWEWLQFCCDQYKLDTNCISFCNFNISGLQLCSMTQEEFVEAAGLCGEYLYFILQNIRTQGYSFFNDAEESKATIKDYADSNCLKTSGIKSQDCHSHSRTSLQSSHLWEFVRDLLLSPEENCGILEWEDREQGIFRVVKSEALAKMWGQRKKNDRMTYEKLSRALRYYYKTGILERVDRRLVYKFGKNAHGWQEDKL
# Method in brief: as §1
# [17] = target: T12, ETV3 (Homo sapiens, UniProt P41162-2 1-143); settings: protein: recombinant; tags: N-terminal GST; dsDNA, one strand shown
# T12 sequence: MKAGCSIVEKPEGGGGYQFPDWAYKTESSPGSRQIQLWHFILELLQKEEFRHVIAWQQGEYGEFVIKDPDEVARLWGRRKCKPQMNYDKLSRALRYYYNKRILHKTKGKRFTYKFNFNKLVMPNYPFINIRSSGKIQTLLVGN
# Method in brief: as §1
# [18] = target: ETV6 (Homo sapiens, UniProt P41212 1-452); settings: protein: recombinant; tags: N-terminal GST; dsDNA, one strand shown
# Method in brief: as §1
# ELF4, sequence (Q99607 whole entry): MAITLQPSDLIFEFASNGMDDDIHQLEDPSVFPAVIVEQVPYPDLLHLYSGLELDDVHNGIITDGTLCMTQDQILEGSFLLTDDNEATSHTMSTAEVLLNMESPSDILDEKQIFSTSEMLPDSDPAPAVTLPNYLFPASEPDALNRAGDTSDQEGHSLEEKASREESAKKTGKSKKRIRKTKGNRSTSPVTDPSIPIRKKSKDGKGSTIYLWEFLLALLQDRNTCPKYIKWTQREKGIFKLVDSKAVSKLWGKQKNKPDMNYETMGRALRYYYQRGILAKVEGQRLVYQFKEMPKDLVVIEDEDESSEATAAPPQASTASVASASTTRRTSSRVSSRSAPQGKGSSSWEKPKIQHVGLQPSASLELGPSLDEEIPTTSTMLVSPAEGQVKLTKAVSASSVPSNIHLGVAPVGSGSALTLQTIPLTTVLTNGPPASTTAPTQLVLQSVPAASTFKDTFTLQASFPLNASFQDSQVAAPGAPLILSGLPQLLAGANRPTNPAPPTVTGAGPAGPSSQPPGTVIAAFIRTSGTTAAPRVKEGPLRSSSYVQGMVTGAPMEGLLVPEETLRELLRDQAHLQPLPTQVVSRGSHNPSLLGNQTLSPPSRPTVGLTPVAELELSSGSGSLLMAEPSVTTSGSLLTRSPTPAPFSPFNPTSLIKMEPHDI
# HSF1, sequence (Q00613 whole entry): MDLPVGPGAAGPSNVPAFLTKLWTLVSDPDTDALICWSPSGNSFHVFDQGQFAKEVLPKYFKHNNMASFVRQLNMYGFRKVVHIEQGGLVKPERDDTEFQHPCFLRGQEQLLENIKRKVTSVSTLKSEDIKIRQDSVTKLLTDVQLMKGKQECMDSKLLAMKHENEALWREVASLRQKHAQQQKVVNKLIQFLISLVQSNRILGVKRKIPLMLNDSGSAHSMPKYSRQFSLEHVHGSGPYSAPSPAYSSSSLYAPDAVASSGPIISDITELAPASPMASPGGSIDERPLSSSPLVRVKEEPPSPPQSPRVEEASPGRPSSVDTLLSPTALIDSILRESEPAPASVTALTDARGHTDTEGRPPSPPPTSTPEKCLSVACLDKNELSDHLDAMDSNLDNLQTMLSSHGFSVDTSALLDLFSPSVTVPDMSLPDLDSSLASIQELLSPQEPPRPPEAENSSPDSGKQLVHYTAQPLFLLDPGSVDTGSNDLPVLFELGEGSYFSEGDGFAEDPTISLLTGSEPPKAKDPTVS
# ETV6, sequence (P41212 whole entry): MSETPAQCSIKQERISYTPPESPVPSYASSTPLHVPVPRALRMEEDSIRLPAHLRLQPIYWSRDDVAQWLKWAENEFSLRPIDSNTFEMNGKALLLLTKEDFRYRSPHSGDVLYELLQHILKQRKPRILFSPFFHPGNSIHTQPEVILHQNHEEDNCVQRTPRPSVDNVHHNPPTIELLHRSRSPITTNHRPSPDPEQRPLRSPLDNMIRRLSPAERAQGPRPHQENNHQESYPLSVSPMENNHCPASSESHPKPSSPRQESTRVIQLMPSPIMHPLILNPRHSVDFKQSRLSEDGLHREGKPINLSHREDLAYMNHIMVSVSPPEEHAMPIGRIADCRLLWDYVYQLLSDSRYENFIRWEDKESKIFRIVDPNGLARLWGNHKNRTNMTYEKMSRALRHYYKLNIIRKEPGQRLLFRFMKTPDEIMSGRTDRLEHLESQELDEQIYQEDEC
# ETV1, sequence (P50549 whole entry): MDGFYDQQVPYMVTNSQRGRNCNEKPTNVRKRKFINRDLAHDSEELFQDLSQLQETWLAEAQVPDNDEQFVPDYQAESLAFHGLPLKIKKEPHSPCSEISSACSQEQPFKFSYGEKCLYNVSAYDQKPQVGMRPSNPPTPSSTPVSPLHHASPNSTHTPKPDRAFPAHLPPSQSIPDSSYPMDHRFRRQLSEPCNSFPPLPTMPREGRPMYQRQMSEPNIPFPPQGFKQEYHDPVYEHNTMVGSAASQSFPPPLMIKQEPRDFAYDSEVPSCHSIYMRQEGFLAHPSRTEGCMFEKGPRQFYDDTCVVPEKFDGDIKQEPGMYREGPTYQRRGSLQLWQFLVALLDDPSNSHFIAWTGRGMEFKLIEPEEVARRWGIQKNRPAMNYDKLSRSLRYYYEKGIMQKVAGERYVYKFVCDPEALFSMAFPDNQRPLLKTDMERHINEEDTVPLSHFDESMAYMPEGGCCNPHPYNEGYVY
# CRX, sequence (O43186 whole entry): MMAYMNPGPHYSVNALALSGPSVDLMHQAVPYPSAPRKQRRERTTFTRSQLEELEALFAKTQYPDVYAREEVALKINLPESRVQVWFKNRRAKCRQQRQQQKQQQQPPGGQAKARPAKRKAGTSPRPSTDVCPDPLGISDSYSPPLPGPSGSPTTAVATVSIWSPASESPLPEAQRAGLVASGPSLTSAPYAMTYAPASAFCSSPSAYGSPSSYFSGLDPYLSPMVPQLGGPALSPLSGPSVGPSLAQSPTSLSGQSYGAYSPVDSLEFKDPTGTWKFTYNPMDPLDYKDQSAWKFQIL
# ETV5, sequence (P41161 whole entry): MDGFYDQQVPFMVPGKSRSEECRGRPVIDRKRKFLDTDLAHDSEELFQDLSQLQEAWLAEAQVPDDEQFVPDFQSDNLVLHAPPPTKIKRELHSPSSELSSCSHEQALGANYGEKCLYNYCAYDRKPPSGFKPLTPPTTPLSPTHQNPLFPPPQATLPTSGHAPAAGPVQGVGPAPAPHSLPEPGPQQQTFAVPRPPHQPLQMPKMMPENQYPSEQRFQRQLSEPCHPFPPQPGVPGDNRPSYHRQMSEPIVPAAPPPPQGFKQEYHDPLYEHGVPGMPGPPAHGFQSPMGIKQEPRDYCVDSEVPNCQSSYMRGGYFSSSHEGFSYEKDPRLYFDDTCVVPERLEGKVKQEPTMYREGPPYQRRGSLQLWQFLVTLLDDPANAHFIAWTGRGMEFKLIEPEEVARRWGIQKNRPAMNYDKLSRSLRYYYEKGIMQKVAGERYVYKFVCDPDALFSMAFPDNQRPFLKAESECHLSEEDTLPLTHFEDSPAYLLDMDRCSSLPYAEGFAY
sequence,measurement,setting,value
TCTCCC,binding signal,[1],"1.7 fold enrichment (6-mer frequency, TF over GST control)"
same,binding signal,[2],"1.64 fold enrichment (6-mer frequency, TF over GST control)"
same,binding signal,[3],"1.65 fold enrichment (6-mer frequency, TF over GST control)"
same,binding signal,[4],"1.51 fold enrichment (6-mer frequency, TF over GST control)"
same,binding signal,[5],"1.78 fold enrichment (6-mer frequency, TF over GST control)"
same,binding signal,[6],"1.63 fold enrichment (6-mer frequency, TF over GST control)"
same,binding signal,[7],"1.54 fold enrichment (6-mer frequency, TF over GST control)"
same,binding signal,[8],"1.78 fold enrichment (6-mer frequency, TF over GST control)"
same,binding signal,[9],"1.7 fold enrichment (6-mer frequency, TF over GST control)"
same,binding signal,[10],"1.78 fold enrichment (6-mer frequency, TF over GST control)"
same,binding signal,[11],"1.89 fold enrichment (6-mer frequency, TF over GST control)"
same,binding signal,[12],"1.61 fold enrichment (6-mer frequency, TF over GST control)"
same,binding signal,[13],"1.6 fold enrichment (6-mer frequency, TF over GST control)"
same,binding signal,[14],"1.6 fold enrichment (6-mer frequency, TF over GST control)"
same,binding signal,[15],"1.57 fold enrichment (6-mer frequency, TF over GST control)"
same,binding signal,[16],"1.7 fold enrichment (6-mer frequency, TF over GST control)"
same,binding signal,[17],"1.71 fold enrichment (6-mer frequency, TF over GST control)"
same,binding signal,[18],"1.76 fold enrichment (6-mer frequency, TF over GST control)"
